Screening results as filed in PubChem.
Only a selection was taken, and hits are over-represented in it overall.
Dicer processing: inhibitors of human Dicer processing of pre-microRNA | Q9UPY3 | cat-ELCCA pre-miR-21 Dicer processing, chemiluminescence; stronger effect = higher value | z-score at 25 µM | hit rate 6% among 47,000; in the data active = z-score above about 3, passing the limit was not always enough;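 also: higher signal means more uncleaved substrate so more Dicer inhibition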
Target sequence (Q9UPY3 whole entry, looked up): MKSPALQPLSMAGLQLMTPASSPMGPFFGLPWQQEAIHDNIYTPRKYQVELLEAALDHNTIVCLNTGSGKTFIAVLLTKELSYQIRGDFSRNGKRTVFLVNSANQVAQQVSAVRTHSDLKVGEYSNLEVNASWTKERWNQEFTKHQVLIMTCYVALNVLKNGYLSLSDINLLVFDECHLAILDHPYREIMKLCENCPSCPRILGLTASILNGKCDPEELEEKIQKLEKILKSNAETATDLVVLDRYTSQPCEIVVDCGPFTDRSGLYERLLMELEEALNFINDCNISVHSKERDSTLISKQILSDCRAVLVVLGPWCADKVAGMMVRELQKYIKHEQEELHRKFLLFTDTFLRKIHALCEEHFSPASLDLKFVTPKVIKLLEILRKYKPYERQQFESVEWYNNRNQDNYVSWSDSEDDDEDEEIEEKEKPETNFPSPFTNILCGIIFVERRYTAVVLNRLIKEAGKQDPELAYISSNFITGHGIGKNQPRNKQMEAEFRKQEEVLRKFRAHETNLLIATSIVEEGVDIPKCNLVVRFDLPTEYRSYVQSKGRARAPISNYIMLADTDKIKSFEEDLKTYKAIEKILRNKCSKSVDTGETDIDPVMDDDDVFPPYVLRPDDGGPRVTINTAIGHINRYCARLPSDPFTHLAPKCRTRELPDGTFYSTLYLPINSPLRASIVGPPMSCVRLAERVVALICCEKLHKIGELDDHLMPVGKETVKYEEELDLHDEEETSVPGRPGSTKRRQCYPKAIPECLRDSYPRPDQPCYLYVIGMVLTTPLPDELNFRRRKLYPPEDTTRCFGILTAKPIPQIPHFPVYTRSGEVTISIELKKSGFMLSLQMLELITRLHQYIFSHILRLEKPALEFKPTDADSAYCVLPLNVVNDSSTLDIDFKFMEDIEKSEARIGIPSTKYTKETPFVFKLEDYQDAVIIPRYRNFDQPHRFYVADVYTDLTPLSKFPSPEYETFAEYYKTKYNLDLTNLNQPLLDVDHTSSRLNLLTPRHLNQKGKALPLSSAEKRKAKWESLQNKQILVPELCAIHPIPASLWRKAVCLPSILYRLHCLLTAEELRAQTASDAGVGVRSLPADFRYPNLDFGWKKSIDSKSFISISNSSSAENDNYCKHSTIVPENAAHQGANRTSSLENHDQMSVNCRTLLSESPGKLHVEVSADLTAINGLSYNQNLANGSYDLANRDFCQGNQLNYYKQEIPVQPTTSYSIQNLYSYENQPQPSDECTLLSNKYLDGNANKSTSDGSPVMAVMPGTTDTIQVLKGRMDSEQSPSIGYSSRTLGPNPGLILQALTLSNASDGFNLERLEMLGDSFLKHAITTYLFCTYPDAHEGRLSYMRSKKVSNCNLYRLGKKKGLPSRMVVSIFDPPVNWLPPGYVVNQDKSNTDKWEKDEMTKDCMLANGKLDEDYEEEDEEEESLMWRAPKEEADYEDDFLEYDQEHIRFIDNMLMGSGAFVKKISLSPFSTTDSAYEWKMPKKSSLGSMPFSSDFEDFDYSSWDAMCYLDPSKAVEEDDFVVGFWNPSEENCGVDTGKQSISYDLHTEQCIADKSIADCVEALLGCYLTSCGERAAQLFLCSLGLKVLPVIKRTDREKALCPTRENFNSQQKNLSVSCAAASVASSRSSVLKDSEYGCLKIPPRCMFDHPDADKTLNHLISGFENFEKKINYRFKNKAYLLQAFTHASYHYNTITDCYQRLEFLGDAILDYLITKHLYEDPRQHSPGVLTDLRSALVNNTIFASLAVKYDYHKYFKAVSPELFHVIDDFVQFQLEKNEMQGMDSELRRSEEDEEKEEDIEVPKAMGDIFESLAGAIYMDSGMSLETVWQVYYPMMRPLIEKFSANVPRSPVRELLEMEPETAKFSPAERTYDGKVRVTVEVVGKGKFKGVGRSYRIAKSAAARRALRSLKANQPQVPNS
Of the large screens only hits and unclear results are named; the others gave an inactive call.

CSc1sc(Br)c2c1/C(=N/OC(=O)c1ccccc1Cl)CC(C)(C)C2	none
COc1ccc(C(Nc2cc(C)ccn2)c2ccc3ccc(C)nc3c2O)cc1 (stereo not drawn)	none
COC(=O)Cc1cc(=O)n(-c2nc3ccccc3[nH]2)[nH]1	Dicer processing 4.6
CCOC(=O)Nc1cc(C(F)(F)F)cc(C(F)(F)F)c1	none
CCOC(=O)c1ccc(Oc2c(C(F)(F)F)oc3cc(O)ccc3c2=O)cc1	none
COc1ccccc1N1C(=O)CC(N2CCN(c3ccccc3)CC2)C1=O (stereo not drawn)	none
CSc1nc2sc3c(c2c(=O)n1-c1ccccc1)CCC(C)C3 (stereo not drawn)	none
CCOC(=O)C1CCN(/C=C(\C#N)S(=O)(=O)C(C)(C)C)CC1	none
Cc1c(NC(=O)NNc2ccc(OC(F)(F)F)cc2)sc2nc(-c3ccc(Cl)cc3)nn12	none
CCC(C)OC(=O)C(C)Oc1ccc2c(=O)c(Oc3ccc(C)cc3)coc2c1 (stereo not drawn)	Dicer processing 4.2
CCCNC(=O)CN1C(=O)NC2NC(=O)NC21 (stereo not drawn)	Dicer processing 4
Nc1ccc(CCc2nc3ccc(N)cc3[nH]2)cc1	none
CSc1noc(-c2ccc(S(=O)(=O)NCc3ccccc3)s2)c1C#N	none
Nc1cc(NC(=O)c2ccccc2O)ccc1Cl	Dicer processing 5.6
C=C1SC(=Nc2ccccc2Cl)N(C(=O)COc2cc(Cl)c(Cl)cc2Cl)C1(C)C	none
c1ccc(-c2cc(-c3ccco3)c(-c3ccccc3)nn2)cc1	none
CCOc1ccc(C2c3c(oc4ccc(C)cc4c3=O)C(=O)N2c2ccccn2)cc1 (stereo not drawn)	none
Cc1cc(C)c2c(c1)-c1cc(C)nn1C(c1cccs1)N2 (stereo not drawn)	none
C=C(C)CSc1nnc2c3sc4nc(N5CCOCC5)c5c(c4c3ncn12)CC(C)(C)OC5	Dicer processing 3.25
CCN(CCS(=O)(=O)c1ccc(Cl)cc1)C(=O)Nc1ccccc1	Dicer processing 3.3
CCCOC(=O)CSc1n[nH]c(=O)[nH]c1=O	none
CCOC(=O)c1[nH]c2ccccc2c1N	none
COc1cccc(-c2nnc(SCc3ccc(Cl)cc3)o2)c1	Dicer processing 3.1
CCOC(=O)c1ccc2nc(/N=C/N(C)C)sc2c1	none
CCCS(=O)(=O)C1=C(N)OC(c2ccccc2)=C(C#N)C1c1ccc(Cl)cc1 (stereo not drawn)	none
COc1ccc(-c2nnc(SCc3ccccc3)o2)cc1	none
CCOc1cc(C2C(C(=O)OCCOC)=C(C)NC3=C2C(=O)CC(c2cccs2)C3)ccc1O (stereo not drawn)	Dicer processing 3.3
COc1ccc(C2Oc3ccccc3C3CC(c4cc(OC)ccc4O)=NN32)cc1 (stereo not drawn)	Dicer processing 9.8
O=C(Nc1ccc(Br)cc1)c1cnn2c1NC(c1cccs1)CC2C(F)(F)F (stereo not drawn)	Dicer processing 3.2
COc1ccc(-c2nc(SCc3ccccc3)n(S(C)(=O)=O)n2)cc1	Dicer processing 5.2
CS(=O)(=NC(=O)NC(=O)c1ccc(Cl)cc1)c1ccc(C(F)(F)F)cn1 (stereo not drawn)	none
CCc1ccnc(NS(=O)(=O)c2ccc(C)c(Cl)c2)c1	none
O=C(COc1ccc(Cl)cc1)Nc1nccs1	none
C=CCN/C(SCC(=O)c1ccccc1)=C(\C#N)C(=O)OCC	none
CC1(C)CC(=O)c2c(S(C)(=O)=O)sc(Br)c2C1	none
CCOC(=O)c1cnc(NNS(=O)(=O)c2ccc(Cl)cc2)nc1C(F)(F)F	none
CSCC(CSC)OC(=O)c1c(-c2c(Cl)cccc2Cl)noc1C	none
Fc1cccc(OCc2ccc(Cl)cc2)c1OCc1ccc(Cl)cc1	none
CCOCCOC(=O)C1=C(C)NC2=C(C(=O)CC(c3cccs3)C2)C1c1ccc(OC)c(O)c1 (stereo not drawn)	none
COc1ccc(S(=O)(=O)Nc2ccc(N3CCOCC3)cc2)cc1	none
CC(C)c1ccc(NC(=O)CSc2nc3c(Cl)cc(Cl)cc3s2)cc1	none
COC(=O)c1ccccc1NC1SC(=O)N(c2ccccc2)C1=O (stereo not drawn)	none
Nc1nc(-c2ccncc2)ncc1S(=O)(=O)Cc1ccco1	none
COC(=O)/C(C#N)=C/c1ccc(Cl)cc1	none
O=S(=O)(NCC(O)c1ccccc1)c1ccccc1 (stereo not drawn)	none
NC(=O)c1c(NC(=O)c2ccc(Cn3cc(Cl)cn3)o2)sc2c1CCCCCC2	none
Nc1c(S(=O)(=O)Cc2ccc(Cl)cc2)sc2nc3c(cc12)CCCC3	none
CC1CC(NC(=S)NCc2csc3ccccc23)CC(C)(C)C1 (stereo not drawn)	none
CCSCCOC(=O)C1=C(C)NC2=C(C(=O)CC(c3ccc(OC)cc3)C2)C1c1ccc(F)cc1 (stereo not drawn)	none
COc1ccc(-c2c(C)nn3c(N)c(-c4ccc(Cl)cc4)cnc23)cc1OC	none
CN(C)c1ccc(C2C3=C(CC(C)(C)CC3=O)Nc3ccc4ccccc4c32)cc1 (stereo not drawn)	none
Cc1cc(-c2nc(COc3ccc([N+](=O)[O-])cc3)no2)no1	none
COC(=O)c1cc(NC(=O)c2ccc([N+](=O)[O-])o2)cc(C(=O)OC)c1	none
CC1=C(C(=O)OC2CCCCC2)C(c2cccnc2)C2=C(CC(C)(C)CC2=O)N1 (stereo not drawn)	none
CCOC(=O)c1cnn(-c2ccccc2)c1NC(=O)CN1CCOCC1	none
COCCOC(=O)C1=C(C)NC2=C(C(=O)CC(c3cccs3)C2)C1c1ccc(O)c(OC)c1 (stereo not drawn)	none
CC1(C(=O)O)CC1(C)C(=O)O (stereo not drawn)	none
C=CCn1c(=S)sc2c(N/N=C/c3ccco3)ncnc21	none
O=C1c2cccc3c(Br)ccc(c23)C(=O)N1Cc1ccccc1	none
CC1(C)CC(=O)C2=C(C1)Nc1ccccc1NC2c1cc(Cl)ccc1O (stereo not drawn)	Dicer processing 3.9
O=C(Oc1ccc2c(c1)oc(=O)c1ccccc12)c1ccccc1	none
COC(=O)C1=C(C)NC2=C(C(=O)CC(c3ccccc3OC)C2)C1c1cccc(OC)c1OC (stereo not drawn)	none
CCS(=O)(=O)N1CCN(Cc2c[nH]c3ccccc23)CC1	Dicer processing 3.45
Cc1[nH]c2ccccc2c1C(=O)CSc1nnc(-c2ccco2)n1C	none
CCCCc1c(O)c2cnn(-c3ccccc3)c2[nH]c1=O	none
O=C(O)CCn1nc(Nc2ccccc2)n(-c2ccccc2)c1=S	none
COc1cccc(C2C(C(=O)OC(C)C)=C(C)NC3=C2C(=O)CC(c2cccs2)C3)c1OC (stereo not drawn)	none
CCOC(=O)c1oc2ccccc2c1CO	none
CN(C)S(=O)(=O)N(CC(=O)N1CCN(c2cccc(Cl)c2)CC1)c1ccccc1	none
COC(=O)c1c(S(N)(=O)=O)c(C)n(C)c1C	none
O=C1SC(Nc2ccccc2Br)C(=O)N1c1ccccc1 (stereo not drawn)	none
CSc1sc(Br)c2c1/C(=N/OC(=O)c1ccc(Cl)cc1)CC(C)(C)C2	none
CC1=C(C(=O)OCC2CCCO2)C(c2ccccc2Br)C2=C(CCCC2=O)N1 (stereo not drawn)	none
CC(=O)c1cc2c(s1)-c1cc(Cl)ccc1SC2	none
Cc1nc2sc3c(N4CCC(C)CC4)ncnc3c2c2c1COC(C)(C)C2	none
Cc1ccc(N2C(=O)CSC23C(=O)Nc2ccccc23)cc1 (stereo not drawn)	Dicer processing 3.8
OC(CN1CCCC1)Cn1c2ccc(Cl)cc2c2cc(Cl)ccc21 (stereo not drawn)	none
CC(C)N(C(=O)CN(C#N)c1nc(N(C)C)nc(N(C)C)n1)c1ccccc1	Dicer processing 5.2
CSc1cccc(N/C(=N\S(=O)(=O)c2ccccc2)NN)c1	none
Cc1ccc(NC(=O)CC(C)CC(=O)O)cc1 (stereo not drawn)	none
Cc1ccc(CNCc2ccccn2)s1	none
O=C(O)COc1ccc2oc3c(c2c1)CCCC3	none
CCOc1ccc(C2c3c(oc4ccccc4c3=O)C(=O)N2c2ccc(C)cn2)cc1 (stereo not drawn)	Dicer processing 3.6
CCOC(=O)C1=C(C)NC(C)=C(C(=O)OC)C1c1cccc([N+](=O)[O-])c1 (stereo not drawn)	none
CCOC(=O)c1c(-c2ccccc2)c2oc3ccccc3c2[nH]c1=O	Dicer processing 3.09
CC(=O)N1C(=O)C(=O)c2cc(C)c(Br)cc21	none
Cc1ccc(-n2nc(C)c3c(C)cc(=O)oc32)cc1C	none
COc1ccc(Cc2nc(-c3cccnc3)no2)cc1	none
O=c1[nH]nc(SCc2nc(COc3ccc([N+](=O)[O-])cc3)no2)n1Cc1ccco1	none
O=C(CSc1nc2ccccc2nc1N1CCCC1)N1CCN(c2ccc(F)cc2)CC1	none
